Laboratory results as given in PubChem BioAssay AID2314 (National Center for Advancing Translational Sciences (NCATS), 2010).
Hit rate of the full screen: of about 300,000 compounds, about 37,000 (12%) were called active. For the sample, actives were picked, then their nearest neighbours and some compounds at random. Unmarked numbers belong to inactive results. No stated cut-off is given here; in the data, active means max response mostly above about 13% (no sharp cut-off); inactive means mostly below about 14%.

Assay: Cycloheximide Counterscreen for Small Molecule Inhibitors of Shiga Toxin; further: read at 38.3 µM for the half of the compounds with a filed dose; 0% is about no effect
Conditions: cell reporter, cycloheximide protein synthesis inhibition counterscreen; active compounds read high

| SMILES | max response |
| --- | --- |
| O=C(CSc1nnc(SCc2ccc(Cl)cc2)s1)N/N=C/c1ccccc1Cl | 12.5% (active) |
| Cc1ccc(C(=O)N2CCC(n3nccc3NC(=O)Nc3cccc(F)c3)CC2)cn1 | -3.88% |
| Cc1nn(CC(=O)N/N=C/c2ccc(F)cc2)c(C)c1[N+](=O)[O-] | -2.9% |
| OC(COc1ccc(Br)cc1)CN1CCCC1 (stereo not given) | -1.85% |
| CCCCCCCCn1c2c(c(=N)c3c1CCC3)CCCC2 | -1.22% |
| CC(=O)Nc1ccc(CN2CCC(Oc3ccc(C(=O)N4CCCC4)cc3)CC2)cc1 | -0.693% |
| COc1ccc(NC(=O)C(NC(C)=O)C(=O)NCc2ccccc2Cl)cc1 (stereo not given) | 1.56% |
| O=C(Nn1cnnc1)c1ccc([N+](=O)[O-])cc1 | -3.89% |
| Cc1nn(CC(=O)Nc2ccc3c(c2)OCO3)c(C)c1[N+](=O)[O-] | 0.353% |
| CC(=O)N1c2ccc(S(=O)(=O)N3CCCC(C(=O)Nc4cccc(Cl)c4)C3)cc2CC1C (stereo not given) | -3.38% |
| CCC(C)NC(=O)c1cc(Cl)ccc1OC (stereo not given) | 5.03% |
| CC1=NN(C(N)=S)C(=O)C1N=Nc1cc(Cl)ccc1Cl (stereo not given) | 4.61% |
| CCC(C)NCCOCCOc1ccc(Br)cc1C (stereo not given) | -2.66% |
| COc1ccc2nc(Nc3nc4ccc(NC(C)=O)cc4s3)sc2c1 | 6.12% |
| O=C(Nc1cccnc1)c1cc([N+](=O)[O-])ccc1Cl | -2.56% |
| COc1cc(CN(C)Cc2nc3cc(C(F)(F)F)ccc3c(=O)[nH]2)ccc1OC(F)F | 1.37% |
| COc1cccc(N2C(=O)CN(Cc3ccccc3)C2=S)c1 | -1.8% |
| O=[N+]([O-])c1cnc2ccc3ccccc3c2c1 | 8.23% |
| CCc1ccc(C(=O)NC(=S)Nc2ccccc2N2CCOCC2)cc1 | 12.1% |
| COc1ccc(-c2c3c(=O)n(C)c(=O)n(C)c3cn2NC(C)=O)cc1 | -6.45% |

| SMILES | max response |
| --- | --- |
| COc1ccc(Cl)cc1C(=O)Nc1ccc(N(C)C(C)=O)cc1 | 34.7% (active) |
| Cc1nn(-c2ccccc2)c(C)c1/C=N/NC(=O)CSc1nc2ccccc2c(=O)n1-c1ccccc1 | -2.06% |
| COc1ccc(Cl)cc1NC(=O)[C@@H]1CCCN1C(=O)c1cccs1 | 4.64% |
| CCCC(=O)Nc1c(O)c2ccccc2[nH]c1=O | -3.15% |
| O=C(CSc1ccc(-c2ccccc2)nn1)NCC1CCCO1 (stereo not given) | 8.54% |
| Cc1ccc2cccc(S(=O)(=O)N3CCN(c4ccccc4F)CC3)c2n1 | -1.96% |
| Cc1ccc(C)c(NC(=O)c2ccc3nccnc3c2)c1 | 5.91% |
| CCCCCCCCCCCCN=C(N)N | 13.5% (active) |
| O=C(O)/C=C/c1ccc2c(c1)OCCO2 | 5.58% |
| CC1(c2ccccc2)CC(C)(C)N(C(=O)c2cc([N+](=O)[O-])cc([N+](=O)[O-])c2)c2ccccc21 (stereo not given) | -4.42% |
| CCc1ccc(N2CC(C(=O)Nc3ccc(S(=O)(=O)Nc4nccs4)cc3)CC2=O)cc1 (stereo not given) | -3.18% |
| CC(C)(C)NCCCOc1ccc(Cl)cc1C(C)(C)C | -3.93% |
| Cc1cc(C)cc(C(=O)NC(=S)Nc2ccc3[nH]c(=O)[nH]c3c2)c1 | -3.08% |
| Cc1ccc(CC2C(=O)N(c3ccc(F)cc3)C(=O)C2C)cc1 (stereo not given) | 7.99% |
| O=C(N/N=C/c1cccc(Br)c1)c1ccc(N2CCCC2=O)cc1 | -5.81% |
| CCN1CCN(C(=O)C2CCCN(S(=O)(=O)c3ccc(OC)c(OC)c3)C2)CC1 (stereo not given) | -4.36% |
| COc1ccc(C(=O)C2CN(C)CC2C(=O)c2ccc(OC)cc2)cc1 (stereo not given) | 19% (active) |
| O=C(Nc1ccc(Sc2ccc(Br)cc2)cc1)c1ccco1 | 35.2% (active) |
| Cc1nc([N+](=O)[O-])cn1CC(=O)Nc1ccc(Cl)cc1 | -1.69% |
| COC(=O)c1ccccc1N=Nc1c(C)[nH][nH]c1=O | -1.54% |

| SMILES | max response |
| --- | --- |
| Cc1cccc(/C=N/NC(=O)CNc2cccc3ccccc23)n1 | 45.5% (active) |
| Cc1cc(C)cc(N(CCC#N)C(=O)CN2C(=O)NC3(CCCC3)C2=O)c1 | 1.6% |
| Cc1ccc(/C=N/NC(=O)C2=NNC(c3ccccc3)(c3ccccc3)C2)c(O)c1 | 9.49% |
| Cc1ccc(S(=O)(=O)Nc2nc(N)n(-c3ccccc3)n2)cc1 | -2.82% |
| Cc1ccc2nc(Nc3ccccc3)cc(C)c2c1 | 51.1% (active) |
| Nc1nc(NCC2CCCO2)nc(Nc2ccccc2F)c1[N+](=O)[O-] (stereo not given) | -2.31% |
| O=C(NCc1cccnc1)C(=O)Nc1nc(-c2ccccc2)cs1 | 39.9% (active) |
| COc1ccc(CNC(=O)CN(C(=O)c2csnn2)c2cnc3ccccc3c2)cc1 | -1.99% |
| CC(=O)Nc1ccc(S(=O)(=O)Nc2ccc(-c3ccc4nnc(C)n4n3)cc2)cc1 | -1.66% |
| COc1ccc(CCNC(=O)Cc2ccc(C)cc2)cc1OC | 0.685% |
| CN(Cc1ccccc1)CC(O)COc1ccc(CNCc2cc3ccccc3s2)cc1 (stereo not given) | -1.23% |
| N#Cc1cccc(NC(=O)CN2CCCCCC2)c1 | 4.22% |
| COc1ccc(C)cc1NC(=O)Nc1ccccc1SC | 0.774% |
| CC(=NCc1ccco1)c1c(C(F)(F)F)[nH]n(-c2nc3ccccc3s2)c1=O | 48.5% (active) |
| CCC1CCCCN1C(=S)Nc1ccc(SC(F)F)cc1 (stereo not given) | 1.07% |
| Cn1c(Nc2ccccc2)cc(=O)n(C)c1=O | -4.74% |
| Cc1ccccc1C(CC(=O)c1cccs1)C(C#N)C#N (stereo not given) | 58.6% (active) |
| O=[N+]([O-])c1ccc(N2CCN(c3ccc(F)cc3)CC2)cn1 | -1.96% |
| Cc1cc(F)ccc1NC(=S)NCCc1ccccc1 | 5.78% |
| CC(=O)N1CC(=O)N(CC(=O)Nc2ccc(Br)cc2)C1=S | -5.45% |
